Experimental data published in the supplement of paper PMC3334620.
The full ranking holds about 33,000 sequences; the median of “E-score (-0.5 to 0.5)” is about -0.012, and the highest 2% start at about 0.27. This is one part of a sample in which the highest values are shown more often than they occur.

The sequences below were run against T1, Vhr1 (UniProt P40522) (assay: PBM E-score (8-mer binding enrichment) (E-score (-0.5 to 0.5)); higher = stronger / more preferred TF binding). Details: protein concentration: 200 nM; construct: GST-full length.
T1 sequence: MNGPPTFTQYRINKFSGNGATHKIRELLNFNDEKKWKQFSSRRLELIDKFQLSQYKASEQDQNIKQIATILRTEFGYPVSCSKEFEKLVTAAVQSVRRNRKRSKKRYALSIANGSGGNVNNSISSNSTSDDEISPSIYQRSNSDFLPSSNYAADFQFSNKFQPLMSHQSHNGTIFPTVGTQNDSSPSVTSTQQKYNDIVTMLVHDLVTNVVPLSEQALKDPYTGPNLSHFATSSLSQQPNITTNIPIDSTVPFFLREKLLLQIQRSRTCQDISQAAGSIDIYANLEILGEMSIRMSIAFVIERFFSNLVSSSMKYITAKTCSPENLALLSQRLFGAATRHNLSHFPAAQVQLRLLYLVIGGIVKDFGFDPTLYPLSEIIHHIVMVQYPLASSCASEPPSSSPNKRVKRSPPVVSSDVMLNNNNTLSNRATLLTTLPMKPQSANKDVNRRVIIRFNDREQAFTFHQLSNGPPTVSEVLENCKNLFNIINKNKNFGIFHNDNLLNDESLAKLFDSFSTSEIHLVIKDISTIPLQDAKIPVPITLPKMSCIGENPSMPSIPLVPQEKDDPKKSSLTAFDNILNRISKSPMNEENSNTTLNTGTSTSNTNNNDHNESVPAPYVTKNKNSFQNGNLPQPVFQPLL
Experimental: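 Universal 'all 10-mer' protein binding microarrays (Agilent AMADID 015681) probed with GST-tagged S. cerevisiae TFs (full-length or DBD) made by in vitro transcription/translation (PURExpress), about 100-200 nM. Bound TF was detected with fluorescent anti-GST. Each ungapped 8-mer (which stands for itself and its reverse complement) is scored by the PBM enrichment score (E-score), a modified Wilcoxon-Mann-Whitney statistic from -0.5 to +0.5, computed with the Universal PBM Analysis Suite. Scale: above 0.35 generally sequence-specific binding.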

Row | Sequence | PBM E-score
1 | ATATATAC | 0.285
2 | GAGTCTGC | -0.0315
3 | CCGAGTCG | 0.336
4 | TAGTAATA | 0.191
5 | CCGACTCG | 0.238
6 | ATGGAATC | 0.28
7 | ATTAGTGG | 0.141
8 | GATATATA | 0.284
9 | CATACTGA | 0.123
10 | ACTCTACA | 0.0564
11 | AGGACTCG | 0.167
12 | ATCCATCG | 0.0134
13 | AACCCACA | 0.168
14 | AGTCCACT | -0.158
15 | GAATCACC | 0.392
16 | AGGATGAT | 0.309
17 | GTACAAAA | -0.0126
18 | GATATCGA | -0.0237
19 | ACTGGCAC | -0.113
20 | CCCGTGAA | -0.0611
21 | AGTCATAT | 0.421
22 | CATTGGCG | 0.00375
23 | ACGACTGA | 0.123
24 | CGTCATAC | 0.189
25 | CATCCATC | 0.0866

Row | Sequence | PBM E-score
26 | ACCACATC | 0.276
27 | CACTCACC | 0.206
28 | GCCACCCC | -0.0413
29 | ATATATCC | 0.273
30 | CATGTCTA | 0.0965
31 | AGAGTCGC | 0.338
32 | GATGACCA | 0.13
33 | GGTCGCAC | 0.0284
34 | GGCGGGAA | -0.0569
35 | AGTTGCAT | -0.0357
36 | ACACACCA | 0.282
37 | ATCTCAAA | -0.0488
38 | CAAGACGA | -0.109
39 | ATTCGAGC | -0.0346
40 | ACCGATTC | -0.0343
41 | CGTCAGCA | -0.11
42 | CAGAAATG | -0.168
43 | GGCGCGAA | 0.0599
44 | AATCATGT | 0.389
45 | GATGATCA | 0.285
46 | AGAAATCT | -0.217
47 | CGCGGGCA | 0.287
48 | GGATTCAA | -0.0312
49 | CTGACTGA | 0.13
50 | AACCAATT | 0.0547

Row | Sequence | PBM E-score
51 | ATGTCATC | 0.0412
52 | GAGTAACA | 0.286
53 | CGTCGAAG | 0.0798
54 | GAGTGTGA | 0.278
55 | ATAGGCAA | -0.246
56 | AACATCGG | 0.0341
57 | GATGAATC | 0.249
58 | ATACTATC | 0.128
59 | CTTAGTCA | 0.376
60 | AGGTTGAA | -0.127
61 | ACGATGCC | -0.257
62 | AGTGTCGC | 0.138
63 | ACGGAGTA | 0.0079
64 | CATGTATC | 0.18
65 | GCTCACCC | 0.265
66 | ACGTGACG | -0.137
67 | ATGCAGTA | 0.0873
68 | AATCACAC | 0.316
69 | CTTGCAAC | 0.0737
70 | CCCGCCCA | 0.301
71 | GGTCACAC | 0.0719
72 | ACCCCAAT | -0.0588
73 | AACACCGA | 0.108
74 | CATACATA | 0.238
75 | ATCGACGG | 0.0804

Row | Sequence | PBM E-score
76 | CTGTCACA | 0.025
77 | AAGTCATG | 0.41
78 | CGTACTCA | 0.283
79 | TAGTCTGA | 0.218
80 | ACAGTCAG | 0.228
81 | GACGCAAC | -0.169
82 | AACCCATA | 0.271
83 | GATGACTA | 0.447
84 | ACCAACAT | 0.157
85 | CAAAGAGA | -0.299
86 | ATCAAAGG | -0.0468
87 | ACCCACAC | 0.185
88 | CACACAGG | 0.272
89 | ATCCAATA | 0.135
90 | ATCGTCAT | 0.134
91 | GAAACACA | 0.0985
92 | AACTGATC | 0.157
93 | CAAATCAG | -0.0128
94 | AGAGTCAG | 0.399
95 | CGGATCTA | -0.0646
96 | GTGCGATA | 0.0799
97 | ACACACTG | 0.163
98 | AATCAAAT | -0.0562
99 | AGTAGTGA | 0.106
100 | CACATGAC | 0.272

Row | Sequence | PBM E-score
101 | TAGTTATA | 0.00574
102 | ATAGTCAC | 0.41
103 | CGACTCTA | 0.225
104 | CATTTGAA | -0.0815
105 | GTCGCGAA | 0.0553
106 | GCATGCGA | 0.159
107 | ACCGCGGT | 0.0486
108 | ACTATGTG | 0.292
109 | TAAGCCGA | -0.13
110 | GATTCAGA | 0.305
111 | ACTTGGGA | -0.155
112 | CCATATGA | 0.176
113 | ATTTGGTG | -0.068
114 | CTTTCACC | -0.204
115 | AGCATCTC | 0.0587
116 | AAGTTTGT | -0.034
117 | GCCGGCCA | -0.136
118 | GACCCACA | 0.284
119 | GGTGAGTA | 0.282
120 | GAGAGTCA | 0.43
121 | CCAGGACA | -0.0732
122 | ACTCATAG | 0.264
123 | GATCAGTA | 0.121
124 | AGGTCATA | 0.0299
125 | ACTCGCCG | 0.306

Row | Sequence | PBM E-score
126 | AGTCGGAA | 0.293
127 | ACCATTAT | 0.169
128 | CCGCGCGG | 0.346
129 | AACACAGG | 0.0235
130 | AGTGTTGG | 0.107
131 | CTCATGAG | 0.0895
132 | ATTCGGCG | -0.00502
133 | ACTCATAC | 0.284
134 | ACTCATAT | 0.229
135 | ACAGTCAA | 0.0811
136 | CCAGTCGA | 0.0785
137 | CAAGCGTG | -0.00913
138 | CTTCTGCA | -0.194
139 | AATATATT | 0.284
140 | CCAATGAC | 0.285
141 | ATTCACGC | 0.117
142 | CGCGACTA | 0.391
143 | CTGGCAAG | -0.21
144 | ATGCCTGA | 0.0818
145 | CCGCCCCC | -0.17
146 | ACCCACAT | 0.271
147 | GCTTGCAC | -0.0624
148 | CTAAACAG | -0.00454
149 | CAAGTAAG | -0.123
150 | ATATAGAA | 0.11

Row | Sequence | PBM E-score
151 | CCGGCCGA | 0.031
152 | TCTGGTCA | 0.0764
153 | CACTCGAG | -0.029
154 | GAGGATAA | 0.0571
155 | GACGACTA | 0.162
156 | GCTACTCA | 0.271
157 | AAATCATC | 0.245
158 | AGATGACA | 0.0194
159 | CGTCTCGC | -0.0775
160 | AGCGACTG | 0.194
161 | GGTGATTA | 0.285
162 | ACGAAGCA | 0.00046
163 | ATCATGCC | 0.0697
164 | GATGACAA | -0.00976
165 | TATGGGCA | 0.131
166 | AAATAGTG | -0.149
167 | GACTCGCA | 0.319
168 | ATAGCTCA | 0.0225
169 | ACGAGTCC | 0.0781
170 | TAGAGGGA | -0.0999
171 | ATTGAGTC | 0.387
172 | CGTCCTAG | -0.181
173 | CGGCACGC | -0.0534
174 | AGTCGCCG | 0.246
175 | CGGATTCA | 0.0469

Row | Sequence | PBM E-score
176 | TACTCACA | 0.285
177 | ACGAGTCT | 0.0718
178 | AGATCGAC | -0.0907
179 | CTGAATTA | -0.00808
180 | ATGTGTCC | 0.157
181 | CAGGAGTA | -0.00382
182 | ACCGCGGC | 0.0296
183 | CGTTTCAG | -0.0522
184 | ATTCATTG | 0.0738
185 | ACCTCCAT | 0.0255
186 | ACCGACTC | 0.34
187 | GCTAAACA | -0.0852
188 | CCAACAGA | -0.0653
189 | CTCTTCAG | -0.0887
190 | CGAACTAG | -0.0301
191 | CGCCTATA | -0.135
192 | GAGGTATA | 0.113
193 | CAGGGTCA | 0.00801
194 | GTGAGCCA | 0.355
195 | AGACTCTC | 0.0937
196 | GCGCGCAA | 0.3
197 | ACCGACTA | -0.0288
198 | GAGACTTA | -0.164
199 | CTAGGTTC | -0.0959
200 | CACACATA | 0.204

Row | Sequence | PBM E-score
201 | AGAGTCGA | 0.157
202 | CAACCCGC | 0.272
203 | AAGACTCG | 0.0518
204 | ATTCGATG | 0.0921
205 | CAGCTAGA | 0.0392
206 | TACTAACA | 0.145
207 | AGCACAGG | 0.00375
208 | ACCTATAG | -0.144
209 | CATGGAGA | 0.155
210 | ATTGTGAA | -0.0037
211 | ACACCTGC | 0.0726
212 | TAACCTAA | -0.187
213 | CCAGCGAG | 0.181
214 | ATCACCCC | 0.199
215 | AGTCATCC | 0.464
216 | ATTGACTA | 0.236
217 | CCGAATCC | 0.0952
218 | GCAATCGA | -0.0515
219 | ACCGTTGC | -0.0641
